Reference: PubChem BioAssay (NCATS)
Results filed as inconclusive are left out. Calls of active or inactive are those of the source. Calls follow the shape of the full dose curve.

biological target: Peroxisome proliferator-activated receptor delta (Homo sapiens) (UniProt Q03181); assay: qHTS assay for small molecule agonists of peroxisome proliferator-activated receptor delta signaling (AID 588534); settings: HEK293T PPARdelta-UAS-bla, beta-lactamase ratio, 18 h; series mostly up to 76.7 µM
Outline: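 Reporter cells were plated and held 5 hrs at 37 C before compounds were added. After 18 hrs at 37 C, CCF4 dye was loaded for 2 hrs at RT and fluorescence measured.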

Chain of Peroxisome proliferator-activated receptor delta (Homo sapiens) (Q03181 whole entry, looked up): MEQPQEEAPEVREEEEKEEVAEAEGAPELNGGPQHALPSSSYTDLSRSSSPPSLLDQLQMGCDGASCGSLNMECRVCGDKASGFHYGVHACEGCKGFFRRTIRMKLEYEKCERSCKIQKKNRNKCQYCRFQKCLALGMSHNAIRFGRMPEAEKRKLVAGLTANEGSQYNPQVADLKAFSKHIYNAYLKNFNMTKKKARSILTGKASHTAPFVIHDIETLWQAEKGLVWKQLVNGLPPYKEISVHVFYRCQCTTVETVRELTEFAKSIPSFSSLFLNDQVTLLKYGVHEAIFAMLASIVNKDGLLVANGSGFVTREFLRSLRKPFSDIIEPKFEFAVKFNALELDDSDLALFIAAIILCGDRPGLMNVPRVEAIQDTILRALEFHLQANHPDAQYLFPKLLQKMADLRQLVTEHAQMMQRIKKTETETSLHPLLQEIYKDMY

outcome, inactive:
CCOC(=O)C1OC1c1ccccc1 (centres undefined)
COC(=O)c1ccccc1C(=O)O
C1CCCNCC1
ClCCCl
CC(=O)Nc1cccc(C)c1
Clc1nc2ccccc2nc1Cl
CNc1ccccc1
CCCCCc1ccc(N)cc1
Oc1cc2c(cc1O)[C@H]1c3ccc(O)c(O)c3OC[C@@]1(O)C2
CCNS(=O)(=O)c1ccc(C)cc1
C=CC(=O)OCC(C)OCC(C)OCC(C)OC(=O)C=C (centres undefined)
Oc1ccc2cc(SSc3ccc4cc(O)ccc4c3)ccc2c1
CCNC(=S)NCC
COC(=O)CSc1cc(N=c2sc(=O)n3n2CCCC3)c(F)cc1Cl
CCCCC(CC)COC(C)=O (centres undefined)
Cc1cccc(C)c1O
O=[N+]([O-])c1cccc(C(F)(F)F)c1
NS(=O)(=O)O
CCOC(=O)OCC
O=C(O)/C=C/c1ccc(/C=C/C(=O)O)cc1
Nc1ccc([N+](=O)[O-])c(N)c1
Brc1ccc(Oc2ccc(Br)cc2)cc1
OCCOCCOCCOCCOCCO
CCCCCCC(O)CCCCCCCCCCC(=O)OC (centres undefined)
OC/C(Br)=C(\Br)CO
CCC(C)c1ccccc1O (centres undefined)
Cc1cccc(C)c1[N+](=O)[O-]
CCOCC(=O)O
CCOC(=O)COc1cc(-n2ncc(C(F)(F)F)c(C)c2=O)c(F)cc1Cl
CCCCNCC
O=C(O)c1ccc(C(=O)O)c(C(=O)O)c1
NC(N)=O
O=C(O)c1cccc(Cl)c1Cl
COC(=O)c1cccc(C(=O)OC)c1
Brc1cc(Oc2cc(Br)c(Br)c(Br)c2Br)c(Br)c(Br)c1Br
O=c1[nH]ncc2ccccc12
O=C(c1ccc(Cl)cc1)c1ccc(Cl)cc1
CCCCCCCCCCCCCCC(=O)OC
CO[Si](CCCNCCN)(OC)OC
